Our source for the Potency, activity change, negative = cytotoxicity and outcome values is PubChem BioAssay (Tox21).

Inconclusive results are not listed. Entries that show only a call come without a potency. The source made the active and inactive calls. Calls come from the whole dose curve; as a rule, active = well fitted curve in the direction sought with a large enough effect in the repeat runs; inconclusive = weak or mixed curves; inactive = no such curve, though single readings can be large; an effect the other way counts as inactive or inconclusive.

The first test is described as follows: qHTS assay to identify small molecule agonists of the estrogen receptor beta (ER-beta) signaling pathway - cell viability counter screen (AID 1259380). Note: nearly all actives have a fitted effect of over 30% in size. Particulars: ER-beta-bla HEK293T viability, CellTiter-Glo luminescence, 16 h; series mostly up to 92.4 µM. In outline: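 Measured: luminescence from CellTiter-Glo after 30 min at room temperature, added to wells already read for the LiveBLAzer FRET reporter (2 hr substrate); ER-beta-UAS-bla HEK293T cells had 16 hr compound treatment at 37C, 5% CO2.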
(In general: qHTS replaces the single test concentration by a dilution series.)
On to `NS(=O)(=O)c1ccc(NC(=O)CCC(=O)O)cc1`, for which the Potency result was “inactive”.

With `CCCCCCCCSCC`, the Potency result is “inactive”.

Take `CC(C)N(c1ccccc1)C(C)C`: the Potency entry was “inactive”.

Take `CC(C)CC(=O)O`: the Potency entry was “inactive”.

Take `C=C(C)C(=O)OCCOP(=O)(O)OCCOC(=O)C(=C)C`: the Potency result was “inactive”.

In the case of `CC(=O)NCCCCCC(=O)O`, the Potency entry is “inactive”.

Turning to `COC(=O)CCCCCCCC(=O)OC`, the Potency entry is “inactive”.

Regarding `CN(C)C(=O)CNC(=O)Cc1ccccc1`, the Potency result is “inactive”.

As to `C[C@H](N)[C@H](O)c1cccc(O)c1`, the Potency result was “inactive”.

Consider `Cc1ccc2c(c1)OCC(=O)CO2`, for which the Potency result was “inactive”.

Consider `C[C@H](CCC(=O)O)[C@H]1CC[C@H]2[C@@H]3C(=O)C[C@@H]4CC(=O)CC[C@]4(C)[C@H]3CC(=O)[C@]12C`, for which the Potency entry is “inactive”.

Consider `Cc1ccc(C=O)cc1C`, for which the Potency result is “inactive”.

Take `CCCCCCCCOS(=O)(=O)O`: the Potency entry is “inactive”.

`CC(=O)/C=C/C1C(C)=CCC(C)C1(C)C` (centres undefined): the Potency entry was “inactive”.

Take `CCCC(=O)C(C)=O`: the Potency entry is “inactive”.

`O=C1CCCC(=O)O1`: the Potency entry is “inactive”.

On to `CCOC(=O)CC(=O)c1ccccc1`, for which the Potency entry is “inactive”.

Regarding `C[C@@H](O)[C@H]1C(=O)N2C(C(=O)O)=C(SCCN=CN)C[C@H]12`, the Potency entry was “inactive”.

In the case of `CC(C)OC(=O)CCCCC(=O)OC(C)C`, the Potency result was “inactive”.

Turning to `CNS(=O)(=O)CCc1ccc2[nH]cc(C3CCN(C)CC3)c2c1`, the Potency entry is “inactive”.

As to `CC(=C(CCOC(=O)C(C)C)SSC(CCOC(=O)C(C)C)=C(C)N(C=O)Cc1cnc(C)nc1N)N(C=O)Cc1cnc(C)nc1N`, the Potency result is “inactive”.

Regarding `O=S(=O)(O)c1ccc2cc(O)c(S(=O)(=O)O)cc2c1`, the Potency result was “inactive”.

For `CCCCCCCC/C=C\CCCCCCCC(=O)OCCCC`, the activity change, negative = cytotoxicity was -6.74% [at 19 µM] (inactive).

Take `CCOC(=O)[C@H](CCc1ccccc1)N[C@@H](C)C(=O)N1C(=O)N(C)C[C@H]1C(=O)O`: the Potency result is “inactive”.

Regarding `O=C(O)c1ccc(Cl)cc1Cl`, the Potency result was “inactive”.

As for `N#Cc1ccc(C(=O)O)cc1`, the Potency entry is “inactive”.

Regarding `CCCCCCCCC1CCC(=O)O1` (centres undefined), the Potency result is “inactive”.

On to `CN1CCN(CC(=O)N2c3ccccc3C(=O)Nc3cccnc32)CC1`, for which the activity change, negative = cytotoxicity was 5.53% [at 8.39 µM] (inactive).

Consider `O=C(CS(=O)Cc1ccco1)NC/C=C\COc1cc(CN2CCCCC2)ccn1` (centres undefined), for which the Potency entry was “inactive”.

With `COc1cc(C(=S)N2CCOCC2)cc(OC)c1OC`, the Potency entry is “inactive”.

Regarding `C=C1CC/C=C(\C)CC[C@@H]2[C@@H]1CC2(C)C`, the Potency result is “inactive”.

Take `CC1(C)S[C@@H]2[C@H](N=CN3CCCCCC3)C(=O)N2[C@H]1C(=O)O`: the Potency result was “inactive”.

Regarding `Nc1ncnc(Nc2ccccc2)n1`, the Potency entry was “inactive”.

With `CCN1CCc2nc(N)oc2CC1`, the Potency result was “inactive”.

Regarding `CN(C)c1ccc(C=O)cc1`, the Potency entry is “inactive”.

On to `CC(N)C(=O)OC(C)(C)Cc1ccc(Cl)cc1` (centres undefined), for which the Potency entry was “inactive”.

As for `Cc1cc(Cl)c(C)cc1Cl`, the Potency entry is “inactive”.

The nature of another test: qHTS assay to identify small molecule antagonists of the estrogen receptor beta (ER-beta) signaling pathway - cell viability counter screen (AID 1259382).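 Note: HEK293T cells carrying ER-beta-UAS-bla reporter stimulated with estradiol; nearly all actives have a fitted effect of over 55% in size.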 Particulars: ER-beta-UAS-bla HEK293T viability, CellTiter-Glo luminescence, 16 h; series mostly up to 92.4 µM. The procedure, abridged: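 Readout: luminescence, CellTiter-Glo, same wells as bla assay. System: ER-beta-UAS-bla GripTite HEK293T, 2% charcoal-stripped FBS. Exposure: compounds plus 1nM 17-beta-estradiol, 16 hr, 37C.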
With `NS(=O)(=O)c1ccc(NC(=O)CCC(=O)O)cc1`, the outcome was inactive.

Regarding `CCCCCCCCSCC`, the compound was called inactive.

For the compound `CC(C)N(c1ccccc1)C(C)C`, the compound was called inactive.

Regarding `CC(C)CC(=O)O`, the compound was classed as inactive.

In the case of `C=C(C)C(=O)OCCOP(=O)(O)OCCOC(=O)C(=C)C`, the outcome was inactive.

For `CC(=O)NCCCCCC(=O)O`, the outcome was inactive.

As to `COC(=O)CCCCCCCC(=O)OC`, the compound was called inactive.

For the compound `CN(C)C(=O)CNC(=O)Cc1ccccc1`, the compound was classed as inactive.

On to `C[C@H](N)[C@H](O)c1cccc(O)c1`, for which the call was inactive.

Take `Cc1ccc2c(c1)OCC(=O)CO2`: the compound was classed as inactive.

Regarding `C[C@H](CCC(=O)O)[C@H]1CC[C@H]2[C@@H]3C(=O)C[C@@H]4CC(=O)CC[C@]4(C)[C@H]3CC(=O)[C@]12C`, the compound was called inactive.

`Cc1ccc(C=O)cc1C`: the compound was called inactive.

`CCCCCCCCOS(=O)(=O)O`: the compound was called inactive.

Regarding `CC(=O)/C=C/C1C(C)=CCC(C)C1(C)C` (centres undefined), the compound was classed as inactive.

Take `CCCC(=O)C(C)=O`: the result was inactive.

In the case of `O=C1CCCC(=O)O1`, the result was inactive.

As for `CCOC(=O)CC(=O)c1ccccc1`, the outcome was inactive.

In the case of `C[C@@H](O)[C@H]1C(=O)N2C(C(=O)O)=C(SCCN=CN)C[C@H]12`, the call was inactive.

Regarding `CC(C)OC(=O)CCCCC(=O)OC(C)C`, the outcome was inactive.

Turning to `CNS(=O)(=O)CCc1ccc2[nH]cc(C3CCN(C)CC3)c2c1`, the compound was called inactive.

With `CC(=C(CCOC(=O)C(C)C)SSC(CCOC(=O)C(C)C)=C(C)N(C=O)Cc1cnc(C)nc1N)N(C=O)Cc1cnc(C)nc1N`, the outcome was inactive.

For the compound `O=S(=O)(O)c1ccc2cc(O)c(S(=O)(=O)O)cc2c1`, the compound was classed as inactive.

With `CCCCCCCC/C=C\CCCCCCCC(=O)OCCCC`, the activity change, negative = cytotoxicity is -4.71% [at 19 µM] (inactive).

In the case of `CCOC(=O)[C@H](CCc1ccccc1)N[C@@H](C)C(=O)N1C(=O)N(C)C[C@H]1C(=O)O`, the outcome was inactive.

Consider `O=C(O)c1ccc(Cl)cc1Cl`, for which the compound was called inactive.

As to `N#Cc1ccc(C(=O)O)cc1`, the compound was classed as inactive.

Consider `CCCCCCCCC1CCC(=O)O1` (centres undefined), for which the compound was classed as inactive.

With `CN1CCN(CC(=O)N2c3ccccc3C(=O)Nc3cccnc32)CC1`, the activity change, negative = cytotoxicity was 9.64% [at 8.39 µM] (inactive).

Take `O=C(CS(=O)Cc1ccco1)NC/C=C\COc1cc(CN2CCCCC2)ccn1` (centres undefined): the outcome was inactive.

Turning to `COc1cc(C(=S)N2CCOCC2)cc(OC)c1OC`, the call was inactive.

Regarding `C=C1CC/C=C(\C)CC[C@@H]2[C@@H]1CC2(C)C`, the compound was classed as inactive.

Consider `CC1(C)S[C@@H]2[C@H](N=CN3CCCCCC3)C(=O)N2[C@H]1C(=O)O`, for which the call was inactive.

Consider `Nc1ncnc(Nc2ccccc2)n1`, for which the call was inactive.

Turning to `CCN1CCc2nc(N)oc2CC1`, the outcome was inactive.

For `CN(C)c1ccc(C=O)cc1`, the call was inactive.

For `CC(N)C(=O)OC(C)(C)Cc1ccc(Cl)cc1` (centres undefined), the compound was called inactive.

As for `Cc1cc(Cl)c(C)cc1Cl`, the call was inactive.
